In PubChem BioAssay (NCI):
About 83,000 compounds went through this panel and 20% of them were active in at least one assay; those are over-represented in the sample as a whole.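 A percent growth of 40 corresponds to 60% growth inhibition; 0 means no net growth; -100 means all cells died. Active threshold: below 10.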 A number with no mark means an inactive call. The source made the active and inactive calls.

What was measured:
Test in all cases: NCI-60 one-dose screen, 48 h (100 = growth as untreated, 0 = no growth, -100 = all killed)
Conditions in all cases: 10 µM unless noted
[1] = test system: NCI-H23 lung
[2] = test system: NCI-H226 lung
[3] = test system: NCI-H322M lung
[4] = test system: HOP-62 NSCLC
[5] = test system: NCI-H460 lung
[6] = test system: HOP-92 NSCLC
[7] = test system: NCI-H522 lung
[8] = test system: A549/ATCC NSCLC
[9] = test system: 786-0 renal
[10] = test system: COLO 205 colon
[11] = test system: DU-145 prostate
[12] = test system: K-562 leukemia
[13] = test system: MALME-3M melanoma
[14] = test system: MDA-MB-231 breast
[15] = test system: RXF 393 renal
[16] = test system: SF-268 CNS
[17] = test system: SF-295 CNS
[18] = test system: SF-539 CNS
[19] = test system: UACC-257 melanoma
[20] = test system: M14 melanoma

Row | SMILES | growth [1] | growth [2] | growth [3] | growth [4] | growth [5] | growth [6] | growth [7] | growth [8] | growth [9] | growth [10] | growth [11] | growth [12] | growth [13] | growth [14] | growth [15] | growth [16] | growth [17] | growth [18] | growth [19] | growth [20]
1 | COC(=O)C1=C(C(=O)ON)C2C=CC1(C(Cc1ccccc1)Nc1ccccc1)O2 (stereo not given) | 89.4% | 107% | 93.3% | 105% | 103% | 46.5% | -77.4% (active) | 96.1% | 93% | -72% (active) | 73.9% | -1.55% (active) | -74% (active) | 103% | 92.1% | 95% | 103% | 90% | 87.8% | 76.3%
2 | Cc1nc2sccn2c1-c1nc2sccn2c1/C=C1/C(=O)Nc2ccccc21 | 53.4% | 63.1% | 67.1% | 53.7% | 20.5% | 4.55% (active) | -6.81% (active) | 39.5% | 51.1% | 20.1% | 48% | – | 50% | 44.6% | 32.7% | 60.9% | -8.95% (active) | 16.4% | 51.8% | 34.2%
3 | COc1cc(-c2cc(-c3ccc(N(C)C)cc3)nc(N3CCOCC3)c2C#N)cc(OC)c1OC | 60% | 19.9% | 35.8% | -36.8% (active) | 15.2% | 4.13% (active) | 0.156% (active) | 26.9% | -38.5% (active) | 19.9% | 52.4% | – | 31.1% | 25.2% | -43.2% (active) | 36% | -20.9% (active) | 47.3% | 24.3% | -61.5% (active)
4 | COc1cc2cc(Oc3cccc(NC(=O)Nc4cc(C(F)(F)F)cc(C(F)(F)F)c4)c3)c(C)nc2cc1OC | 2.28% (active) | -10.2% (active) | 14.9% | -54.1% (active) | 7% (active) | -25.4% (active) | -33.4% (active) | 5.93% (active) | -16.6% (active) | -81.2% (active) | 19.5% | – | -3.13% (active) | -36.1% (active) | -24.5% (active) | 15.3% | -59.2% (active) | -40.9% (active) | -4.68% (active) | 9.04% (active)
5 | O=C1/C=C/[C@@H](O)[C@@H]2C[C@@H](O)C[C@H]2/C=C/CCC[C@H](CCc2ccc3ncccc3c2)O1 | -32.5% (active) | -28.7% (active) | 17.6% | 15.3% | 15% | 30.2% | -53.4% (active) | 19.2% | -50.2% (active) | -98.4% (active) | 13.5% | – | -17.8% (active) | -43% (active) | -32.6% (active) | 15.2% | 1.79% (active) | 19.2% | 19.3% | 6.52% (active)
6 | C=C1C(=O)O[C@H]2[C@H]1CC/C(COC(=O)NCC(C)c1ccc(CC(C)C)cc1)=C\CC[C@@]1(C)O[C@@H]21 (stereo not given in full) | 30.7% | 61.4% | 87% | 82.2% | 19.7% | -33.3% (active) | -64.1% (active) | 73% | -87.7% (active) | -50.3% (active) | 16.4% | -18.2% (active) | -62.7% (active) | -62.8% (active) | -73.7% (active) | -17.1% (active) | 83.4% | -77% (active) | 56.1% | -29.8% (active)
7 | N=C1C(c2nc3ccccc3s2)=C(O)CN1c1cc(Cl)cc(Cl)c1 | 88.6% | 102% | 89.1% | 62.2% | 67.5% | -15.8% (active) | 86.5% | 71.4% | 71.1% | 90.6% | 86.6% | – | 63.8% | 66.4% | 63.9% | 173% | 88.2% | 46.9% | 74.4% | 69%
8 | Cc1ccc(-n2nc3c(c(C#N)c2=O)CC(c2ccccc2[N+](=O)[O-])C([N+](=O)[O-])=C3O)cc1 (stereo not given) | 93.2% | 92.1% | 88% | 84.6% | 95.4% | 88.5% | 89.4% | 90.1% | 82.7% | 101% | 79.8% | – | 79.5% | 70.7% | 81.9% | 85.7% | 105% | 96.9% | 93.8% | 92.1%
9 | COc1ccc(-c2nc(S(=O)(=O)c3ccccc3)c(S(=O)CC(=O)N3CCC(C)CC3)o2)cc1 (stereo not given) | 54.1% | 80.3% | 73.2% | 76.6% | 80.4% | -22.6% (active) | -86.6% (active) | 77.4% | 10.3% | 48.7% | 42.5% | – | -16.6% (active) | 24.7% | 17.2% | 62.5% | 92.9% | 40.4% | 65.9% | 35.1%
10 | Cc1ccc(-c2csc(NC(=O)CSc3nc(-c4ccccc4)cc(=O)[nH]3)n2)cc1 | 92.2% | 103% | 93.4% | 100% | 101% | 82.5% | 80.3% | 91.7% | 104% | 109% | 103% | – | 94.4% | 93.2% | 110% | 90.2% | 87.5% | 97.7% | 99.9% | 105%
11 | COc1ccc(Cc2cnc(NC(=O)c3ccc4c(c3)OCCO4)s2)cc1 | 18.8% | 1.86% (active) | 41.3% | 29.1% | 6.33% (active) | 57.8% | -2.66% (active) | 16.1% | 26.6% | -6.28% (active) | 14.9% | – | 55.4% | 37.1% | 19.5% | 34.8% | 10.5% | -1.94% (active) | 46.4% | 15.6%
12 | COc1ccc(/C=C(\C#N)n2nc3cccc(F)c3n2)cc1 | 101% | 96.9% | 98.6% | 105% | 106% | 96.1% | 93% | 98.1% | 96.6% | 115% | 103% | 82.8% | 100% | 112% | 104% | 104% | 99.9% | 101% | 95.5% | 105%
13 | O=C(/C=C(O)/C=C/c1ccc(SC(F)(F)F)cc1)/C=C/c1ccc(SC(F)(F)F)cc1 | 83.2% | 100% | 102% | 101% | 91.1% | 93% | 93.7% | 95.4% | 87.2% | 114% | 97.2% | 77.6% | 98.6% | 99.8% | 104% | 86.3% | 97.5% | 106% | 104% | 79.9%
14 | O=C1c2c(c3c4cccc(F)c4[nH]c3c3ccc4ccccc4c23)C(=O)N1O | 56.2% | 54.1% | 64% | 63.2% | 10.9% | 79.1% | 30% | 65.7% | 70.7% | 57.4% | 55.1% | – | 76.8% | 70.8% | 46.9% | 32.5% | 47.9% | 40.4% | 67.5% | 38.3%
